Source: PubChem BioAssay (NCATS)
Records with an inconclusive call do not appear. Activity calls are given as the source filed them. Unless noted, the call rests on the fitted dose curve; in most records, active means well fitted curve in the direction sought with a large enough effect; inconclusive means small, poorly fitted or top-dose-only effect, or another doubt; inactive means no such curve, though single readings can be large; an effect the other way counts as inactive or inconclusive.

How the values were obtained:
[1] = target: Lysosomal acid glucosylceramidase (Homo sapiens) (UniProt P04062); experiment: Glucocerebrosidase-p2 (AID 348; in the data active means potency below about 10 µM; further: potency means the concentration at half of the fitted maximal effect); settings: purified GBA, blue fluorogenic substrate, 40 min
Method in brief: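 Compounds titrated from 0.6 nM upwards against 0.2 nM enzyme in pH 5.9 citric acid/KH2PO4, taurocholate, tween-20; blue fluorogenic substrate 80 uM, 40 min room temperature, stopped and read Ex 365/Em 440 for AC50.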

[2] = target: Cytochrome P450 1A2 (Homo sapiens) (UniProt P05177); experiment: p450-cyp1a2 (AID 410; calls by dose curve; further: potency means the concentration at half of the fitted maximal effect;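 on activity change, negative = inhibition: -100% = full effect of reference inhibitor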); settings: recombinant CYP1A2, luciferin-ME demethylation, luminescence; series mostly up to 57 µM
Method in brief: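 Luminescent readout of luciferin formed from Luciferin-ME by human CYP1A2; data normalized against complete inhibition by 57 uM furafylline. Enzyme 20nM, substrate 100uM at Km, 100mM KPO4 buffer, 60 min reaction at room temperature.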

[3] = target: Glucocorticoid receptor (Homo sapiens) (UniProt P04150); experiment: GR-GFP Redistribution (AID 450;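 active means compounds whose dose series gives a full or clear partial fitted curve of increased nuclear translocation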; further: potency means the concentration at half of the fitted maximal effect); settings: U2OS GR-GFP nuclear translocation, laser cytometry, 2 h
[4] = target: Glucocorticoid receptor (Homo sapiens) (UniProt P04150); experiment: GR-EFC Redistribution (AID 451; calls by dose curve; further: potency means the concentration at half of the fitted maximal effect); settings: CHO-K1 GR-EFC translocation, beta-gal luminescence, 2 h
Method in brief: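 CHO-K1 cells stably expressing nuclear-localized β-gal enzyme acceptor and GR fused C-terminally to the enzyme donor fragment; ligand-driven nuclear translocation restores β-gal by complementation. Compounds titrated up to 46 uM final, 2 h at 37 °C; luminescence read.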

[5] = target: Mitogen-activated protein kinase 10 (Mus musculus) (UniProt Q61831); experiment: JNK3 AlphaScreen Assay (AID 530; active means well fitted curve in either direction with a large enough effect, not every such curve was filed as active;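 further: kinase came from lysate of stimulated human HepG2 cells; signal reports phosphorylation of biotinylated GST-cJun 1-79 at Ser73 with 10 µM ATP; on the % scale 0 is the no-effect control and ±100 the full control effect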); settings: JNK3 lysate, c-Jun phosphorylation; series mostly up to 57.1 µM
Method in brief: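 Inhibitors reduce antibody binding to phosphorylated biotin-cJun, lowering AlphaScreen luminescence. Lysates from HepG2 cells pre-activated by IL-1beta plus TNF-alpha supplied JNK3; compounds were titrated.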

[6] = target: Cytochrome P450 3A4 (Homo sapiens) (UniProt P08684); experiment: qHTS Assay for Activators of Cytochrome P450 3A4 (AID 885); settings: recombinant CYP3A4, Luciferin-PPXE luminescence, 60 min; series mostly up to 57.1 µM; further: nearly all actives have a fitted effect of over 65% in size
Method in brief: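 20nM CYP3A4 + 25uM Luciferin-PPXE (=KM), 200mM KPO4; cpd 10 min RT; NADPH regen, 60 min RT; stop w/ detection buffer, 20 min; luminescence. Normalized to 57 uM ketoconazole.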

[7] = qHTS Assay for Lipid Storage Modulators (AID 1519; calls by dose curve); settings: Drosophila S3 cells, BODIPY lipid droplet/cell ratio, laser cytometry, cells loaded with oleic acid; for activity change, negative = inhibition: at 57.5 µM (top of the series)
Method in brief: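 Cells seeded at 5,000 per well were treated with compounds over a concentration series and loaded with oleic acid (400 uM, as added). Lipid droplet fluorescence (488 nm excitation, 500-530 nm channel) was read by laser-scanning cytometry and normalized to 20 uM Triacsin C.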

[8] = target: Dual specificity protein kinase CLK4 (Homo sapiens) (UniProt Q9HAZ1); experiment: qHTS Assay for Inhibitors of CDC-like Kinase 4 (Kinase-Glo Assay) (AID 1770); settings: recombinant Clk4, Kinase-Glo ATP depletion luminescence; series mostly up to 66.7 µM; further: nearly all actives have a fitted effect of over 65% in size; further: potency means the concentration at half of the fitted maximal effect
Method in brief: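 Recombinant human Clk4 (25 nM) phosphorylated RS repeat peptide (100 uM) with 1 uM ATP in Tris pH 7.5/MgCl2/EGTA/DTT/Triton buffer for 4.5 h at room temperature. Residual ATP was quantified by Kinase-Glo luciferase luminescence.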

[9] = target: Dual specificity protein kinase CLK4 (Homo sapiens) (UniProt Q9HAZ1); experiment: qHTS Assay for Inhibitors of CDC-like Kinase 4 (ADP-Glo Assay) (AID 1771); settings: recombinant CLK4, ADP-Glo luminescence; series mostly up to 80 µM; further: nearly all actives have a fitted effect of over 70% in size; further: potency means the concentration at half of the fitted maximal effect
Method in brief: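 Luminescence from ADP-Glo reports ADP produced by 25 nM Clk4 acting on 100 uM RS repeat peptide with 1 uM ATP over 1 hr at room temperature; residual ATP is depleted before ADP is converted to ATP for detection.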

[10] = target: Ubiquitin carboxyl-terminal hydrolase 1 (Homo sapiens) (UniProt O94782); experiment: Inhibitors of USP1/UAF1: Pilot qHTS (AID 504865); settings: purified USP1/UAF1, Ub-rhodamine cleavage fluorescence; series mostly up to 54.9 µM;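 further: rhodamine fluorescence freed from ubiquitin-rhodamine substrate followed over time; top concentration of the series differs between compounds; on the % scale 0 is the no-effect control and ±100 the full control effect; nearly all actives have a fitted effect of over 35% in size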
Method in brief: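 USP1/UAF1 complex (1nM) preincubated with compound 15 min at room temperature, then Ub-Rho substrate (150nM final) added. Fluorescence read kinetically at 480/540 nm, 6 reads every 60 seconds. Buffer: 50mM HEPES pH 7.8, 0.5mM EDTA, 0.1 mg/ml BSA, 1mM TCEP, 0.01% Tween-20.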

[11] = Primary qHTS for small molecule stabilizers of the endoplasmic reticulum resident proteome: Secreted ER Calcium Modulated Protein (SERCaMP) assay (AID 1508630); settings: SH-SY5Y GLuc-SERCaMP (Gaussia luciferase released on ER calcium loss) secretion, thapsigargin, luminescence; series mostly up to 38.4 µM; further: on the % scale 0 is the no-effect control and ±100 the full control effect
Method in brief: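 GLuc-SERCaMP-expressing SH-SY5Y cells, pretreated 16 h with compound, are challenged with thapsigargin to empty ER calcium stores; after 4 h, coelenterazine is added directly to the medium and luminescence is imaged.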

[12] = Stat Signaling Pathway (AID 446; active means well fitted curve in either direction with a large enough effect, not every such curve was filed as active;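 further: ME-180 cervical cancer cells given 40 pM IL-6 alongside compound; SIE-controlled beta-lactamase reporter measured as 460/530 nm FRET emission ratio; on the % scale 0 is the no-effect control and ±100 the full control effect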); settings: ME-180 SIE beta-lactamase reporter, IL-6 stimulated, 5 h; at 7.69 µM (top of the series) unless noted
Method in brief: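 ME-180 SIE-bla cells; overnight plating; cpd + IL-6 40 pM, 5 h, 37 C; LiveBLAzer 2.5 h RT; 460/530 nm emission ratio. Normalized to 300 pM IL-6 and 125 nM JAK inhibitor controls.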

[13] = target: 3',5'-cyclic-AMP phosphodiesterase 4B (Homo sapiens) (UniProt Q07343); experiment: qHTS Assay for Inhibitors of PDE-IV (AID 607; active means well fitted activation curve with a large enough effect in the main read-out, with a control signal flat, not every such curve was filed as active; further: % of control where 0% means no effect); settings: HEK293 ACTOne CNG channel cells, membrane potential fluorescence; series mostly up to 22.9 µM
Method in brief: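 ACTOne HEK293 cells carry a modified cAMP-gated CNG channel and express endogenous PDE4; plated 1000 cells/well, compounds up to 22.9 uM final. Membrane-potential dye fluorescence (ex 535/em 590) was read; parental cells received 10 uM forskolin + 100 uM RO 20-1724.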

[14] = AP1 Signaling Pathway (AID 357; active means well fitted curve in either direction with a large enough effect, not every such curve was filed as active;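 further: ME-180 reporter cells stimulated with EGF at its EC50 level; on the % scale 0 is the no-effect control and ±100 the full control effect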); settings: ME-180 (cervical carcinoma) AP-1-bla reporter, EGF-induced, beta-lactamase ratio, 5 h; at 7.69 µM (top of the series) unless noted
Method in brief: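 A ratiometric CCF4 readout (405 nm excitation; 460 and 530 nm emission) quantified AP-1-driven beta-lactamase in ME-180 cells after 5 h with compound and EC50 EGF; AC50 values were derived for activators and inhibitors.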

[15] = NFAT Signaling Pathway (AID 444; active means well fitted curve in either direction with a large enough effect, not every such curve was filed as active); settings: Jurkat NFAT-bla M1, carbachol, beta-lactamase ratio, 5 h; at 7.69 µM (top of the series) unless noted
Method in brief: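 Jurkat cells carrying an NFAT-driven β-lactamase reporter and co-transfected muscarinic M1 receptor were treated with compound plus carbachol (1 uM final, an EC50 level) for 5 h at 37 °C. CCF4 loading followed for 1 h at RT; 460/530 nm ratio gave %activity.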

[16] = target: Dual specificity protein kinase CLK4 (Homo sapiens) (UniProt Q9HAZ1); experiment: qHTS Assay for Inhibitors of CDC-like Kinase 4 (ADP-FP Assay) (AID 1795); settings: Transcreener ADP fluorescence polarization; series mostly up to 50 µM; further: on the % scale 0 is the no-effect control and ±100 the full control effect; nearly all actives have a fitted effect of over 60% in size
Method in brief: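 Recombinant human Clk4 (6.25 nM) phosphorylated RS repeat peptide (100 uM) with 1 uM ATP in Tris pH 7.5/MgCl2/EGTA/DTT/Triton buffer for one hour. ADP was quantified by Transcreener competitive fluorescence polarization against an ADP calibration curve.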

[17] = target: Cytochrome P450 3A4 (Homo sapiens) (UniProt P08684); experiment: qHTS Assay for Inhibitors and Substrates of Cytochrome P450 3A4 (AID 884); settings: recombinant CYP3A4, Luciferin-PPXE luminescence; series mostly up to 57.1 µM; further: potency means the concentration at half of the fitted maximal effect; nearly all actives have a fitted effect of over 50% in size
Method in brief: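 20 nM human CYP3A4 with 25 uM Luciferin-PPXE (at KM) in 200 mM KPO4, preincubated 10 min with compound; NADPH regeneration started a 60 min RT reaction. Luciferin detected by luminescence, normalized to 57 uM ketoconazole as full inhibition.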

[18] = measured here: cell count channel max response
[19] = measured here: lipid channel max response

Cytochrome P450 1A2 (Homo sapiens), sequence (P05177 whole entry, looked up): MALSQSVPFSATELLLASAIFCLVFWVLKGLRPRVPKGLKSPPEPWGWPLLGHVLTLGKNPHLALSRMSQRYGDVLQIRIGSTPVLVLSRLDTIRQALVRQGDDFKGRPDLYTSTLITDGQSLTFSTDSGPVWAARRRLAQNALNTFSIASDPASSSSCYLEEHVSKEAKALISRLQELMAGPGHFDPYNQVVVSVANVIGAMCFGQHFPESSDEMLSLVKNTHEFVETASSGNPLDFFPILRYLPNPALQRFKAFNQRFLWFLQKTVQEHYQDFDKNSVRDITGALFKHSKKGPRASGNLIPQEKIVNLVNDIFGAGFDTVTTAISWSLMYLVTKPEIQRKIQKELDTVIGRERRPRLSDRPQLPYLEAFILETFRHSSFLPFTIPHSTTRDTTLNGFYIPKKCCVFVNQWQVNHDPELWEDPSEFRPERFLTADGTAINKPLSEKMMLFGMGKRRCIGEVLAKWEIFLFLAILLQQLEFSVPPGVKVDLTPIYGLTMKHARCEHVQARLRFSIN
3',5'-cyclic-AMP phosphodiesterase 4B (Homo sapiens), sequence (Q07343 whole entry, looked up): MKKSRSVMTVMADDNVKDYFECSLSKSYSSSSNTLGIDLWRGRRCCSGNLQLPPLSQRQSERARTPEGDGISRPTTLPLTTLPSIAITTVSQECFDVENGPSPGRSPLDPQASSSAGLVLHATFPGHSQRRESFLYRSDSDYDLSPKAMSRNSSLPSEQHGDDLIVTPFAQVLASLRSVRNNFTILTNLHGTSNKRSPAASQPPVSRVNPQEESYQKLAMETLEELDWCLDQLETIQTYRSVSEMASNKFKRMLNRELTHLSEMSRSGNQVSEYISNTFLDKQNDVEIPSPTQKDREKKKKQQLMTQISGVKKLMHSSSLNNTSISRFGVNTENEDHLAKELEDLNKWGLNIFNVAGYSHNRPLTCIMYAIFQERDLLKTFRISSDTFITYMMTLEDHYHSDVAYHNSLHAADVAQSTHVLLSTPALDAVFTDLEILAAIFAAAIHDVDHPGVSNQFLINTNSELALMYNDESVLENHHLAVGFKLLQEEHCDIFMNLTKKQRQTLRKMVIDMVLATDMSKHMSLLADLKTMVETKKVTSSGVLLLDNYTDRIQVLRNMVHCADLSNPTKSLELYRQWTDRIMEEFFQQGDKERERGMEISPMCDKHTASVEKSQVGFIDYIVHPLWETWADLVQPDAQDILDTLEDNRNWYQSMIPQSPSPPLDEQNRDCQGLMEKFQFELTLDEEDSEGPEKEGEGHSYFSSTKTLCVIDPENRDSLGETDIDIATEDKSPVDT
Dual specificity protein kinase CLK4 (Homo sapiens), sequence (Q9HAZ1 whole entry, looked up): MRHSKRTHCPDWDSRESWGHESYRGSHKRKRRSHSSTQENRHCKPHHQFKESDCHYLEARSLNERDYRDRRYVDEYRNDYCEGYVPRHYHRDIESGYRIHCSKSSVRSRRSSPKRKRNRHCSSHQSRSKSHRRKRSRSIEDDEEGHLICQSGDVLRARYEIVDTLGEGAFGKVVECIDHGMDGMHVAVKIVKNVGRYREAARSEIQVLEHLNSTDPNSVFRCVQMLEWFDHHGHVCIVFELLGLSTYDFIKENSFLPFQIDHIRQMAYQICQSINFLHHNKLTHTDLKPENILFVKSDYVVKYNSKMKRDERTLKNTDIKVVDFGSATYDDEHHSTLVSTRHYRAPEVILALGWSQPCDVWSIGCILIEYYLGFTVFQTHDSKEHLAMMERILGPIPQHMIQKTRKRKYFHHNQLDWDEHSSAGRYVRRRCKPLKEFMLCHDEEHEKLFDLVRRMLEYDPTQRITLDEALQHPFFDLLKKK
Lysosomal acid glucosylceramidase (Homo sapiens), sequence (P04062 whole entry, looked up): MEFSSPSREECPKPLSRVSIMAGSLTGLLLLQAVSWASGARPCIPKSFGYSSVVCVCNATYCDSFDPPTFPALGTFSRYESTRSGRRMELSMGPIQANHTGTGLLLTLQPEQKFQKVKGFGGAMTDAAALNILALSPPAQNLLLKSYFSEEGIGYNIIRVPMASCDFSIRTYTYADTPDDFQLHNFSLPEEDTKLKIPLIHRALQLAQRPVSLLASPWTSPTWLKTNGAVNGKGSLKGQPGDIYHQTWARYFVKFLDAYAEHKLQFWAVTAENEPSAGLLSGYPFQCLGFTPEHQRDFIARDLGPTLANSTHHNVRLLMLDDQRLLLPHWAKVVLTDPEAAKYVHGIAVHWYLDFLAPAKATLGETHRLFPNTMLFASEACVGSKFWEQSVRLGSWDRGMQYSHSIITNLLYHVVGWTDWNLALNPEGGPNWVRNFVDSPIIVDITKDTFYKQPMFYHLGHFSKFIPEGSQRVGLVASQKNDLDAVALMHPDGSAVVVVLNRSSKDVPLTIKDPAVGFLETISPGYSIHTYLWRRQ
Glucocorticoid receptor (Homo sapiens), sequence (P04150 whole entry, looked up, the tested form may be a part): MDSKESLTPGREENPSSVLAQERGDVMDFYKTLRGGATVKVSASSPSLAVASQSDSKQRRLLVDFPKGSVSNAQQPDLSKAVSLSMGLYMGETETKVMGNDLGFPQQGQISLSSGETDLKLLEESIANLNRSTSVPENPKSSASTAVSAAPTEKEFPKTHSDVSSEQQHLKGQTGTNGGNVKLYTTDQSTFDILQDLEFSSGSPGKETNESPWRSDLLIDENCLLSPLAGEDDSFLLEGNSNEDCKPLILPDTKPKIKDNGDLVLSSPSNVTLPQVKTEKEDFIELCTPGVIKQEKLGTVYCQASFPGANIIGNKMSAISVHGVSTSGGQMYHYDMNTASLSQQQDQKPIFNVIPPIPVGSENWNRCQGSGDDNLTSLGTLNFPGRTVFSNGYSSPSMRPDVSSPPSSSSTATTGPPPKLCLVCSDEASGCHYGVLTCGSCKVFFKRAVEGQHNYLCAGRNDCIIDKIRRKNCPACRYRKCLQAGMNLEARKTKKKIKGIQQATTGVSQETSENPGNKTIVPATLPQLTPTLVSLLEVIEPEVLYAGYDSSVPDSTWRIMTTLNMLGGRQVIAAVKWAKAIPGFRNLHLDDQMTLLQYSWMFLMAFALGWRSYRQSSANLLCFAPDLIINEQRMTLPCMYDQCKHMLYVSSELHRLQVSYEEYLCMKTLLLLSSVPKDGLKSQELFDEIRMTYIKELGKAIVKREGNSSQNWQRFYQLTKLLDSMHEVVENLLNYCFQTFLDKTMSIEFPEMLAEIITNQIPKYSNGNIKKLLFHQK
Cytochrome P450 3A4 (Homo sapiens), sequence (P08684 whole entry, looked up): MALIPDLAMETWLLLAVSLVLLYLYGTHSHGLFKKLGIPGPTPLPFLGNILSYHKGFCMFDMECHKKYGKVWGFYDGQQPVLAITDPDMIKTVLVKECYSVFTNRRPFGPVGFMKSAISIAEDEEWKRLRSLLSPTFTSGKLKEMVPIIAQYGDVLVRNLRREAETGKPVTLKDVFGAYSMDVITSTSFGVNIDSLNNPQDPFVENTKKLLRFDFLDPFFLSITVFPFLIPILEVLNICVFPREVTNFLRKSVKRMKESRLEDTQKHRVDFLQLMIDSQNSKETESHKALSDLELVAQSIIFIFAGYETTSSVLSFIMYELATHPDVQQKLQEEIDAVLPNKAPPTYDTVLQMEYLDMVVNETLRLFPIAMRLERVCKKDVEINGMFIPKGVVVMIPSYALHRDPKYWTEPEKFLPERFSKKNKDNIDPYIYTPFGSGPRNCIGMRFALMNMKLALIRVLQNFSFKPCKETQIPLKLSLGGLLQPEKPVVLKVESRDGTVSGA
Ubiquitin carboxyl-terminal hydrolase 1 (Homo sapiens), sequence (O94782 whole entry, looked up): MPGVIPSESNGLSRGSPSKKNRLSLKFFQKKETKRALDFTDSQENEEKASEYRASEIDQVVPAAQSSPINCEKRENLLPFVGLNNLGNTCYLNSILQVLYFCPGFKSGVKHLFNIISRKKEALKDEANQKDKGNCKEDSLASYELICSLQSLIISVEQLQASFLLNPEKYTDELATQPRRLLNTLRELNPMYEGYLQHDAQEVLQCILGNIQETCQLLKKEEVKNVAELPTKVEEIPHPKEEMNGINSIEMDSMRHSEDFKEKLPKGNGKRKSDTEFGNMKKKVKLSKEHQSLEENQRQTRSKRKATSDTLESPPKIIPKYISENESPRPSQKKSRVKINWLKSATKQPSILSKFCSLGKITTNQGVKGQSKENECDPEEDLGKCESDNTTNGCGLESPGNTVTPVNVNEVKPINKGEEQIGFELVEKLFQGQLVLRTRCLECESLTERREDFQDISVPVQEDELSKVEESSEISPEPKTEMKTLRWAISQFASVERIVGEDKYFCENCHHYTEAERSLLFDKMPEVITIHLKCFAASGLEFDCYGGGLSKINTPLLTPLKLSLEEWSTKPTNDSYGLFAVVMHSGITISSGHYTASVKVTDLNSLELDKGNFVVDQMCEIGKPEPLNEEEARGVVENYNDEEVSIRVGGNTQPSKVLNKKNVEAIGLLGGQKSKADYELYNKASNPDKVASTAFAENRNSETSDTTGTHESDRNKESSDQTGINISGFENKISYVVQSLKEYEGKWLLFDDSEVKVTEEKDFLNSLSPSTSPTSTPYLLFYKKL

Cc1noc(C)c1-c1ccc2ncnc(N3CCN(C)CC3)c2c1
21%: max response [7, 18]
4.95%: max response [7, 19]
active: Potency [2] 12.6 µM | Potency [8] 10 µM | Potency [9] 10 µM
inactive: Potency [1] > 11.4 µM | Potency [3] > 46 µM | Potency [4] > 46 µM | outcome [5] | Potency [6] | activity change, negative = inhibition [7] 0.38% | Potency [10] | Potency [11]

COCCNc1ncnc2ccc(-c3cccc(OC)c3)cc12
-14.2%: max response [7, 19]
active: Potency [2] 0.794 µM | Potency [8] 0.708 µM | Potency [9] 0.562 µM
-9.38%: max response [7, 18]
inactive: Potency [1] > 11.4 µM | activity, negative = inhibition [12] -27.4% | Potency [3] > 46 µM | Potency [4] > 46 µM | outcome [5] | Potency [13] | Potency [6] | activity change, negative = inhibition [7] -4.77% | Potency [10] | Potency [11]

COc1cccc(Cn2c(=O)c(-c3cc(F)cc(F)c3)nc3cnc(N4CCN(C)CC4)nc32)c1
inactive: Potency [1] > 11.4 µM | Potency [2] | Potency [3] > 9.22 µM | Potency [4] > 46 µM | outcome [5] | Potency [13] | Potency [6] | activity change, negative = inhibition [7] 1.17% | Potency [8] | Potency [9] | Potency [10] | Potency [11]
18.2%: max response [7, 19]
19%: max response [7, 18]

O=c1c(-c2cc(F)cc(F)c2)nc2cncnc2n1-c1ccccc1
28.7%: max response [7, 19]
inactive: Potency [1] > 11.4 µM | activity change, negative = inhibition [14] -15.8% | activity change, negative = inhibition [15] -2.26% | activity, negative = inhibition [12] -16.9% | Potency [3] > 9.22 µM | Potency [4] > 46 µM | outcome [5] | activity change, negative = inhibition [7] 6.93% | Potency [8] | Potency [16] | Potency [10] | Potency [11]
active: Potency [2] 12.6 µM
22.2%: max response [7, 18]

CN(C)C(=O)c1ccc(-c2cncnc2NCCc2cnc[nH]2)cc1
29.1%: max response [7, 18]
inactive: Potency [1] > 11.4 µM | activity change, negative = inhibition [14] -9.74% | activity change, negative = inhibition [15] 18.2% | activity, negative = inhibition [12] -26.8% | Potency [3] > 46 µM | outcome [5] | Potency [13] | Potency [6] | activity change, negative = inhibition [7] 3.4% | Potency [8] | Potency [16] | Potency [10] | Potency [11]
active: Potency [2] 12.6 µM | Potency [17] 6.31 µM
30.3%: max response [7, 19]

CCNc1ncc2ncc(=O)n(CCOC)c2n1
18.7%: max response [7, 18]
active: Potency [8] 15.8 µM | Potency [9] 11.2 µM
inactive: Potency [1] > 11.4 µM | activity change, negative = inhibition [14] -22.6% | activity change, negative = inhibition [15] 4.31% | activity, negative = inhibition [12] -26.5% | Potency [3] > 46 µM | Potency [4] > 46 µM | outcome [5] | Potency [13] | activity change, negative = inhibition [7] 6.16% | Potency [11]
22.5%: max response [7, 19]
